POLK inh = blocks human DNA polymerase kappa activity; Q9UBT6; 0.53% of 400,000 active; purified Pol kappa, fluorescent DNA synthesis assay, 10 min; Potency, µM (top dose mostly 107 µM), for the others: at the highest dose activity, negative = inhibition, actives largely listed as inhibitors; further: potency means the concentration at half of the fitted maximal effect; on the % scale 0 is the no-effect control and ±100 the full control effect
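50 nM final substrate added after 15 min RT preincubation of 10 nM Pol kappa with compound; fluorescence read at 0 and 10 min.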
Pol eta inh = blocks human DNA polymerase eta activity; Q9Y253; recombinant Pol eta, fluorescent DNA replication assay; Potency, µM (titrated, usually from 114 µM), for inactives: top-dose activity change, negative = inhibition, hits mostly inhibitors; 1.2% of 390,000 active; further: potency means the concentration at half of the fitted maximal effect; on the % scale 0 is the no-effect control and ±100 the full control effect
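Fluorescent replication assay: 50 nM final substrate added after a 15 min room-temperature compound preincubation with 10 nM enzyme. Signal taken at 0 min and again at 10 min.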
Pol beta inh = blocks human DNA polymerase beta activity. P06746. Pol beta primer extension/strand displacement, fluorescence kinetic. Potency, µM (doses to about 114 µM), for the others: top-dose activity change, negative = inhibition, hits mostly inhibitors. 1.3% of 340,000 active; further: potency means the concentration at half of the fitted maximal effect; on the % scale 0 is the no-effect control and ±100 the full control effect
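10 nM enzyme + cpd, 15 min RT; start with substrate 50 nM final; read 0 min and after 10 min RT. Corrected, normalized data; 4-parameter Hill curve fit.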
POLI inh = blocks human DNA polymerase iota activity | 1% of 390,000 active | Pol iota fluorescent replication assay, 10 min | Q9UNA4 | Potency, µM (highest dose often 115 µM), for inactives: at the top dose activity, negative = inhibition, actives largely listed as inhibitors; further: potency means the concentration at half of the fitted maximal effect
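Pol iota at 10 nM preincubated 15 min with compounds at room temperature; reaction started with fluorescent substrate, 50 nM final. Fluorescence read kinetically at 0 and 10 min; buffer-only wells as negative control.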
PI5P4K alpha inh = blocks human PI5P4K alpha kinase activity. AID 652105. P48426. 1.2% of 330,000 active. max response, %. PI5P4Kalpha enzyme, ADP-Glo luminescence, 60 min; hits give low values; active means max response of -50% or lower; inconclusive means between -30% and -50%; inactive means -30% or higher; further: value at the top dose of about 77 µM; on the % scale 0 is the no-effect control and ±100 the full control effect
Target sequence (P48426 whole entry, looked up): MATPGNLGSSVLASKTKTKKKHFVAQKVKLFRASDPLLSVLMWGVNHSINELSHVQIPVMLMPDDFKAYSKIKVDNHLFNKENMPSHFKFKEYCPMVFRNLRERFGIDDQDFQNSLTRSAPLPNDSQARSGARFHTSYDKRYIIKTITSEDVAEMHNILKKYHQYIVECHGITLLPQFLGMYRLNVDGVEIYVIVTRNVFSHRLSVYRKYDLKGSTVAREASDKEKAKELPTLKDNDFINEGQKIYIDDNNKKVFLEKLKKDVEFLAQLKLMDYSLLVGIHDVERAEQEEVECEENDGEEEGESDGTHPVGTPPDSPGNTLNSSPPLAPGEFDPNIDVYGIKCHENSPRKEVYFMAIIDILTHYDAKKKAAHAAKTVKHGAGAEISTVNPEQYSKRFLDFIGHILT
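Quantitative HTS of the MLSMR library against PI5P4Kalpha with substrate. ATP added last at 5 microM final; room temperature, 60 minutes. Remaining ATP depleted, ADP converted and read as luminescence.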
12-LOX inh = blocks human arachidonate 12S-lipoxygenase; purified 12hLO, xylenol orange hydroperoxide absorbance; Potency, µM (top dose mostly 108 µM), inactives show at the highest dose activity change, negative = inhibition, usual class: inhibitors; 1.1% of 580,000 active; AID 1671190; further: potency means the concentration at half of the fitted maximal effect; on the % scale 0 is the no-effect control and ±100 the full control effect
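Purified human 12hLO (150 nM final) in 25 mM Hepes, 0.01% Triton X-100, pH 7.0 was preincubated 15 min at room temperature with compound. Then 40 uM arachidonic acid was added, 30 min. Hydroperoxide was read by Fe-XO absorbance ratio 573/405 nm.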
Numbers without * were called inactive; [ ] = another dose, or the depositor's remark. Compounds with a hit are over-represented: about 2.9% of the library has one in this group of screens. Unless noted, the call rests on the fitted dose curve; in most records, active means well fitted inhibition curve with a large enough effect; inconclusive means small, poorly fitted or top-dose-only effect, or another doubt; inactive means no such curve, though single readings can be large or run the other way.

What do the screens show for `N#CC1=C(N)Oc2n[nH]c(-c3cccs3)c2C1C1C=CCCC1` (centres undefined)?
POLK inh: -14%; Pol eta inh: 3%; Pol beta inh: -8%; POLI inh: 3%; PI5P4K alpha inh: -52*; 12-LOX inh: inconclusive

What do the screens show for `Cc1ccc2nc(C)c(C(=O)N3CCN(S(=O)(=O)c4ccccc4)CC3)cc2c1`?
12-LOX inh: 21%

Results for Cc1nc(N2CCC(C)CC2)c2c(C)c(C(=O)Nc3ccc4c(c3)OCCO4)sc2n1 ?
POLK inh: -3%; Pol eta inh: -25%; Pol beta inh: -4%; POLI inh: 13%; PI5P4K alpha inh: 10; 12-LOX inh: 1%

How did O=[N+]([O-])c1cc(C2Nc3cccc4cccc(c34)N2)ccc1Cl do in these assays?
POLK inh: -9%; Pol eta inh: -2%; Pol beta inh: -2%; POLI inh: 15%; PI5P4K alpha inh: -19; 12-LOX inh: 40µM*

Results for O=C(C1CCC1)N1CCC2(CC1)CC(N(Cc1ccccc1)C1CC1)CCO2 (centres undefined) ?
12-LOX inh: -4%

What do the screens show for `COc1ccc(-c2cnc3[nH]cc(CC(=O)NCc4cccnc4)c3c2)cn1`?
12-LOX inh: 3%[176 µM]

What do the screens show for `COc1cccc(C2=CC(=O)C[C@H](c3ccc(Cl)cc3)C2)c1`?
POLK inh: -9%; Pol eta inh: -5%; POLI inh: 4%; PI5P4K alpha inh: 6; 12-LOX inh: -2%

How did CC(C)COc1ccc(C(=O)Nc2ccc(N3CCN(S(C)(=O)=O)CC3)cc2)cc1 do in these assays?
12-LOX inh: 43%

What do the screens show for `Cc1ccc2cc(C3CC(c4ccco4)=NN3C(=O)CCCC(=O)O)c(Cl)nc2c1` (centres undefined)?
POLK inh: 6%; Pol eta inh: -5%; Pol beta inh: -4%; POLI inh: 3%; PI5P4K alpha inh: 0; 12-LOX inh: -17%

Results for Cc1c(C)n(CCCN2CCOCC2)c2ncn3nc(-c4ccccn4)nc3c12 ?
12-LOX inh: 15%

Results for CCC(C(=O)O)n1c2ccccc2c2cn[nH]c(=O)c21 (centres undefined) ?
POLK inh: -31%; Pol eta inh: inconclusive; Pol beta inh: 22µM*; POLI inh: -9%; PI5P4K alpha inh: -2; 12-LOX inh: -11%

How did CCCCCCn1cnc2c(c1=O)c1nc3ccccc3nc1n2/N=C/c1ccco1 do in these assays?
POLK inh: -17%; Pol eta inh: inconclusive; Pol beta inh: 45µM*; POLI inh: inconclusive; PI5P4K alpha inh: -3; 12-LOX inh: 6%

What do the screens show for `Cc1ccc(NS(=O)(=O)c2ccc(NC(=O)CSc3ccc(Cl)cc3)cc2)c(C)c1`?
POLK inh: -7%; Pol eta inh: -12%; Pol beta inh: 15%; POLI inh: 19%; PI5P4K alpha inh: -5; 12-LOX inh: 32µM*

How did O=C(Cc1c[nH]c2ccccc12)NCCc1cccc(Cl)c1 do in these assays?
12-LOX inh: -9%

How did O=C(c1ccccc1)N1CCC(c2nn(-c3ccc(Cl)cc3)c(=O)[nH]2)CC1 do in these assays?
12-LOX inh: 35µM*

Results for O=C(Cc1ccsc1-c1ccccc1)NO ?
POLK inh: 5%; Pol eta inh: -17%; Pol beta inh: 23%; POLI inh: -5%; PI5P4K alpha inh: 0; 12-LOX inh: 16µM*

Results for O=C(CN1C(=O)S/C(=C/c2cccn2-c2ccc(O)cc2)C1=O)N1CCCC1 ?
POLK inh: -3%; Pol eta inh: -9%; Pol beta inh: 9%; POLI inh: -8%; PI5P4K alpha inh: 2; 12-LOX inh: -24%

How did CCNC(=S)N/N=C/c1cccc(OCc2c(F)cccc2Cl)c1 do in these assays?
POLK inh: -9%; Pol eta inh: -8%; Pol beta inh: -1%; POLI inh: 19%; PI5P4K alpha inh: 0; 12-LOX inh: 40µM*

Results for CCCCCCCCCCCC(=O)N/N=C/C1CCCCC1 ?
12-LOX inh: 66%

What do the screens show for `Cn1c(=O)c2c(nc(Oc3ccccc3)n2Cc2ccc(F)cc2)n(C)c1=O`?
12-LOX inh: 2%

Results for COc1ccccc1CCC(=O)N1CCC2(CC1)NC(=O)N(c1cccc(F)c1)N2 ?
12-LOX inh: 10µM*

Results for Cc1nc(NC(=O)COC(=O)/C=C/c2ccco2)c(Cl)cc1Cl ?
POLK inh: 71µM*; Pol eta inh: 28µM*; POLI inh: 32µM*; PI5P4K alpha inh: -30; 12-LOX inh: inconclusive

Results for Cc1nc2ccccn2c1-c1csc(NCc2ccco2)n1 ?
POLK inh: -3%; Pol eta inh: -15%; Pol beta inh: 22%; POLI inh: 3%; PI5P4K alpha inh: 7; 12-LOX inh: -2%

How did Cc1cc(/C=C2/C(=O)NN(c3ccccc3)C2=O)c(C)n1-c1cccc(O)c1 do in these assays?
POLK inh: -33%; Pol eta inh: inconclusive; Pol beta inh: inconclusive; POLI inh: 56µM*; PI5P4K alpha inh: -56*; 12-LOX inh: -25%

Results for CC(OC(=O)C1=COCCO1)C(=O)Nc1ccc(N2CCOCC2)cc1 (centres undefined) ?
12-LOX inh: -17%

Results for CN1CCN(C(=S)C(=O)Nc2ccc(Br)cc2)CC1 ?
POLK inh: 0%; Pol eta inh: -12%; Pol beta inh: -5%; POLI inh: 71%; PI5P4K alpha inh: -56*; 12-LOX inh: inconclusive

What do the screens show for `CC(C)n1nc(C(=O)Nc2nc3c(s2)CN(C)CC3)c2ccccc2c1=O`?
12-LOX inh: -12%

What do the screens show for `CCOC(=O)C(=NC(C)CC)NNc1cccc(C(F)(F)F)c1` (centres undefined)?
POLK inh: -7%; Pol eta inh: inconclusive; Pol beta inh: -4%; POLI inh: 0%; PI5P4K alpha inh: -2; 12-LOX inh: inconclusive

What do the screens show for `CSc1nc(SCCO)c2sc3nc(-c4ccco4)c4c(c3c2n1)CC(C)(C)OC4`?
POLK inh: -32%; Pol eta inh: 79µM*; Pol beta inh: 1.6µM*; POLI inh: 22µM*; 12-LOX inh: -39%

How did Cn1c(COc2ccc(C(C)(C)C)cc2)n[nH]c1=S do in these assays?
12-LOX inh: 35µM*

What do the screens show for `COc1ccccc1OCC(=O)N/N=C(\C)c1ccc2ccccc2c1`?
Pol eta inh: 1%; PI5P4K alpha inh: -68*; 12-LOX inh: 5%

How did COc1cccc(/C=N/NC(=O)CCc2n[nH]c(=O)[nH]c2=O)c1O do in these assays?
POLK inh: -7%; Pol eta inh: -20%; Pol beta inh: 3%; POLI inh: -3%; PI5P4K alpha inh: inconclusive; 12-LOX inh: -12%

How did CN(Cc1ccc2ccccc2c1)C(=O)c1cc2ccccc2oc1=O do in these assays?
12-LOX inh: 3%

What do the screens show for `O=C(Nc1ccccc1)c1c[nH]c2ccc(F)cc2c1=O`?
12-LOX inh: -14%

Screening data deposited in PubChem BioAssay by National Center for Advancing Translational Sciences (NCATS).
